Molecules are shown by their SMILES. Measured potencies and affinities stand elsewhere.

The test system of the first assay is Staphylococcus aureus. The settings on record: Concentration 20 uM; ASSAY_TEST Inhibition of Bacterial Growth; detection method Absorption (OD600); MEDIA CAMHB; plate type 384well; NBS; CORNING #3640; time 18 hr.
Take `C[C@]12C=CC(=O)C=C1CC[C@@H]1[C@@H]2[C@@H](O)C[C@@]2(C)[C@H]1CC[C@]2(O)C(=O)CO` [PREDNISOLONE]: the Inhibition – broadly, the relative decrease from the control value, in per cent – is listed as 7.56%.

As for `CCOC(=O)c1ccc(OC(=O)CCCCCN=C(N)N)cc1.CS(=O)(=O)O`, the Inhibition came to 11.22%. For the compound `COc1cc(/C=C/c2ccc(O)cc2)cc(OC)c1` [PTEROSTILBENE], the Inhibition turned out to be 13.68%. Regarding `CN(C)CC[C@@H](c1ccc(Cl)cc1)c1ccccn1.O=C(O)/C=C\C(=O)O` [DEXCHLORPHENIRAMINE MALEATE], the Inhibition stood at 5.99%. Turning to `CC(C(=O)[O-])c1ccc(CC2CCCC2=O)cc1.[Na+]` (centres undefined) [LOXOPROFEN SODIUM], the Inhibition stood at 9.06%.

Consider `COc1ccc([C@@H]2Sc3ccccc3N(CCN(C)C)C(=O)[C@@H]2OC(C)=O)cc1.Cl` [DILTIAZEM HYDROCHLORIDE], for which the Inhibition is 12.74%. As to `Nc1ccc(O)c(C(=O)O)c1` [MESALAMINE], the Inhibition is given as -19.58%. As for `CN(C)CC[C@@H](c1ccc(Br)cc1)c1ccccn1.O=C(O)/C=C\C(=O)O` [DEXBROMPHENIRAMINE MALEATE], the Inhibition is 4.45%. For the compound `CCN(CC)CC(=O)Nc1c(C)cccc1C` [LIDOCAINE], the Inhibition is listed as 9.46%. On the same count and under the same terms, under `COc1ccnc(C[S+]([O-])c2nc3cc(OC(F)F)ccc3[n-]2)c1OC.O.[Na+]` (centres undefined) [PANTOPRAZOLE SODIUM] stands 15.25%; under `CCCCC(=O)OC1(C(=O)CO)CCC2C3CCC4=CC(=O)CCC4(C)C3C(O)CC21C` (centres undefined), 4.02%. Turning to `N=c1cc(N2CCCCC2)nc(N)n1O`, the Inhibition is given as 14.68%. Turning to `CN1CCN(CC/C=C2/c3ccccc3Sc3ccc(S(=O)(=O)N(C)C)cc32)CC1` [THIOTHIXENE], the Inhibition is 8.53%. `Cl.Clc1cccc(Cl)c1NC1=NCCN1` [CLONIDINE HYDROCHLORIDE]: the Inhibition turned out to be 11.8%.

Take `CC(C)OC(=O)CCC/C=C\C[C@@H]1[C@@H](CC[C@@H](O)CCc2ccccc2)[C@H](O)C[C@@H]1O` [LATANOPROST]: the Inhibition was found to be 13.97%.

In the case of `CCCC(CCC)C(=O)O` [VALPROIC ACID], the Inhibition is reported as 9.7%. With `NS(=O)(=O)c1cc2c(cc1Cl)N=CNS2(=O)=O` [CHLOROTHIAZIDE], the Inhibition is 7.87%. In the case of `Cc1cc2c(s1)Nc1ccccc1N=C2N1CCN(C)CC1` [OLANZAPINE], the Inhibition amounted to 9.67%.

For the compound `COc1ccccc1N1CCN(CC(O)COc2cccc3ccccc23)CC1` (centres undefined) [NAFTOPIDIL], the Inhibition is reported as 4.28%. For the compound `CC(CN1c2ccccc2Sc2ccccc21)N(C)C.Cl` (centres undefined) [PROMETHAZINE HYDROCHLORIDE], the Inhibition was 15.79%.

As to `C#C[C@]1(O)CC[C@H]2[C@@H]3CCC4=Cc5oncc5C[C@]4(C)[C@H]3CC[C@@]21C` [DANAZOL], the Inhibition is recorded as 2.21%. On the same count and under the same terms, the figure for `CC(C)Cc1ccc(C(C)C(=O)O)cc1` (centres undefined) [IBUPROFEN] is -8.87%; for `NS(=O)(=O)c1cc(C(=O)O)c(NCc2ccco2)cc1Cl` [FUROSEMIDE] it is 14.48%; for `CC(C)(C)NC(=O)[C@@H]1CN(Cc2cccnc2)CCN1C[C@@H](O)C[C@@H](Cc1ccccc1)C(=O)N[C@H]1c2ccccc2C[C@H]1O.O=S(=O)(O)O` [INDINAVIR SULFATE] it is 6.61%.

Consider `C#C[C@]1(O)CC[C@H]2[C@@H]3CCC4=CC(=O)CC[C@@H]4[C@H]3CC[C@@]21CC` [LEVONORGESTREL], for which the Inhibition is listed as 8.4%. `CC(=O)[C@@]1(O)CC[C@H]2[C@@H]3C[C@H](C)C4=CC(=O)CC[C@]4(C)[C@H]3CC[C@@]21C`: the Inhibition was determined as 8.66%. For `CCOC(=O)[C@H](CCc1ccccc1)N[C@H]1CCc2ccccc2N(CC(=O)O)C1=O.Cl` [BENAZEPRIL HYDROCHLORIDE], the Inhibition stood at 9.63%. `CCOC(=O)OC(C)OC1=C(C(=O)Nc2ccccn2)N(C)S(=O)(=O)c2ccccc21` (centres undefined) [AMPIROXICAM]: the Inhibition worked out at 16.07%. With `Cc1ncc([N+](=O)[O-])n1CC(O)CCl` (centres undefined) [ORNIDAZOLE], the Inhibition is recorded as 10.83%. The same measure, in the same setting: under `CN1CCc2cc(Cl)c(O)cc2[C@@H](c2ccccc2)C1.Cl` stands 10.41%. For the compound `COc1cc2nc(N3CCN(C(=O)C4CCCO4)CC3)nc(N)c2cc1OC` (centres undefined) [TERAZOSIN], the Inhibition was determined as 8.19%.

As to `CNCC(O)c1ccc(O)c(O)c1` (centres undefined) [RACEPINEPHRINE], the Inhibition was 9.77%. Take `CCN(CC)CCOC(=O)c1ccc(N)cc1.Cl` [PROCAINE HYDROCHLORIDE]: the Inhibition worked out at 7.14%. On to `Cl.O=C(c1ccc(OCCN2CCCCC2)cc1)c1c(-c2ccc(O)cc2)sc2cc(O)ccc12` [RALOXIFENE HYDROCHLORIDE], for which the Inhibition is 16.87%. For the compound `CCN1CCC[C@H]1CNC(=O)c1c(O)c(Cl)cc(Cl)c1OC` [RACLOPRIDE], the Inhibition turned out to be 2.11%. As to `Nc1nc(Cl)nc2c1ncn2[C@@H]1O[C@H](CO)[C@@H](O)[C@H]1O`, the Inhibition is recorded as -10.52%.

Another assay deals with Escherichia coli. As to conditions: Concentration 20 uM; ASSAY_TEST Inhibition of Bacterial Growth; detection method Absorption (OD600); MEDIA CAMHB; plate type 384well; NBS; CORNING #3640; time 18 hr.
On to `C[C@]12C=CC(=O)C=C1CC[C@@H]1[C@@H]2[C@@H](O)C[C@@]2(C)[C@H]1CC[C@]2(O)C(=O)CO` [PREDNISOLONE], for which the Inhibition was 7.41%. For the compound `CCOC(=O)c1ccc(OC(=O)CCCCCN=C(N)N)cc1.CS(=O)(=O)O`, the Inhibition is reported as -0.78%. For the compound `COc1cc(/C=C/c2ccc(O)cc2)cc(OC)c1` [PTEROSTILBENE], the Inhibition is listed as 1.16%. As for `CN(C)CC[C@@H](c1ccc(Cl)cc1)c1ccccn1.O=C(O)/C=C\C(=O)O` [DEXCHLORPHENIRAMINE MALEATE], the Inhibition was determined as 6.96%. For the compound `CC(C(=O)[O-])c1ccc(CC2CCCC2=O)cc1.[Na+]` (centres undefined) [LOXOPROFEN SODIUM], the Inhibition was -0.84%. Take `COc1ccc([C@@H]2Sc3ccccc3N(CCN(C)C)C(=O)[C@@H]2OC(C)=O)cc1.Cl` [DILTIAZEM HYDROCHLORIDE]: the Inhibition is 5.44%. In the case of `Nc1ccc(O)c(C(=O)O)c1` [MESALAMINE], the Inhibition is reported as 3.21%. For the compound `CN(C)CC[C@@H](c1ccc(Br)cc1)c1ccccn1.O=C(O)/C=C\C(=O)O` [DEXBROMPHENIRAMINE MALEATE], the Inhibition is 5.01%. Take `CCN(CC)CC(=O)Nc1c(C)cccc1C` [LIDOCAINE]: the Inhibition is on record as -3.44%. Consider `CCC(C)(C)C(=O)O[C@H]1C[C@@H](C)C=C2C=C[C@H](C)[C@H](CC[C@@H]3C[C@@H](O)CC(=O)O3)[C@H]21` [SIMVASTATIN], for which the Inhibition is 6.01%. As to `COc1ccnc(C[S+]([O-])c2nc3cc(OC(F)F)ccc3[n-]2)c1OC.O.[Na+]` (centres undefined) [PANTOPRAZOLE SODIUM], the Inhibition is listed as 1.53%. Consider `CCCCC(=O)OC1(C(=O)CO)CCC2C3CCC4=CC(=O)CCC4(C)C3C(O)CC21C` (centres undefined), for which the Inhibition is recorded as 3.22%. Consider `N=c1cc(N2CCCCC2)nc(N)n1O`, for which the Inhibition is given as -3.43%.

In the case of `CN1CCN(CC/C=C2/c3ccccc3Sc3ccc(S(=O)(=O)N(C)C)cc32)CC1` [THIOTHIXENE], the Inhibition was 3.6%. Take `Cl.Clc1cccc(Cl)c1NC1=NCCN1` [CLONIDINE HYDROCHLORIDE]: the Inhibition is given as 4.68%.

For `CC(C)OC(=O)CCC/C=C\C[C@@H]1[C@@H](CC[C@@H](O)CCc2ccccc2)[C@H](O)C[C@@H]1O` [LATANOPROST], the Inhibition is listed as 1.96%. Turning to `CCCC(CCC)C(=O)O` [VALPROIC ACID], the Inhibition is -0.41%. On to `NS(=O)(=O)c1cc2c(cc1Cl)N=CNS2(=O)=O` [CHLOROTHIAZIDE], for which the Inhibition is listed as -2.82%. Regarding `Cc1cc2c(s1)Nc1ccccc1N=C2N1CCN(C)CC1` [OLANZAPINE], the Inhibition came to 0.45%. Regarding `COc1ccccc1N1CCN(CC(O)COc2cccc3ccccc23)CC1` (centres undefined) [NAFTOPIDIL], the Inhibition worked out at 7.29%. Still for that read-out and setting: under `CC(CN1c2ccccc2Sc2ccccc21)N(C)C.Cl` (centres undefined) [PROMETHAZINE HYDROCHLORIDE] stands 1.25%; under `C#C[C@]1(O)CC[C@H]2[C@@H]3CCC4=Cc5oncc5C[C@]4(C)[C@H]3CC[C@@]21C` [DANAZOL], -2.5%; under `CC(C)Cc1ccc(C(C)C(=O)O)cc1` (centres undefined) [IBUPROFEN], 0.37%. As to `NS(=O)(=O)c1cc(C(=O)O)c(NCc2ccco2)cc1Cl` [FUROSEMIDE], the Inhibition is -0.33%. Regarding `CC(C)(C)NC(=O)[C@@H]1CN(Cc2cccnc2)CCN1C[C@@H](O)C[C@@H](Cc1ccccc1)C(=O)N[C@H]1c2ccccc2C[C@H]1O.O=S(=O)(O)O` [INDINAVIR SULFATE], the Inhibition turned out to be 5.22%.

For the compound `C#C[C@]1(O)CC[C@H]2[C@@H]3CCC4=CC(=O)CC[C@@H]4[C@H]3CC[C@@]21CC` [LEVONORGESTREL], the Inhibition is recorded as 3.88%. In the case of `CC(=O)[C@@]1(O)CC[C@H]2[C@@H]3C[C@H](C)C4=CC(=O)CC[C@]4(C)[C@H]3CC[C@@]21C`, the Inhibition is reported as -5.84%. On the same count and under the same terms, the figure for `CCOC(=O)[C@H](CCc1ccccc1)N[C@H]1CCc2ccccc2N(CC(=O)O)C1=O.Cl` [BENAZEPRIL HYDROCHLORIDE] is 0.93%.

In the case of `CCOC(=O)OC(C)OC1=C(C(=O)Nc2ccccn2)N(C)S(=O)(=O)c2ccccc21` (centres undefined) [AMPIROXICAM], the Inhibition is reported as -0.97%. The same measure, in the same setting: under `Cc1ncc([N+](=O)[O-])n1CC(O)CCl` (centres undefined) [ORNIDAZOLE] stands 5.05%. `CN1CCc2cc(Cl)c(O)cc2[C@@H](c2ccccc2)C1.Cl`: the Inhibition was 0.35%.

Consider `COc1cc2nc(N3CCN(C(=O)C4CCCO4)CC3)nc(N)c2cc1OC` (centres undefined) [TERAZOSIN], for which the Inhibition is -0.53%. As for `CNCC(O)c1ccc(O)c(O)c1` (centres undefined) [RACEPINEPHRINE], the Inhibition came out at 2.6%.

For the compound `O=C([O-])Cc1ccccc1Nc1c(Cl)cccc1Cl.[Na+]` [DICLOFENAC SODIUM], the Inhibition is 7.01%.

As to `CCN(CC)CCOC(=O)c1ccc(N)cc1.Cl` [PROCAINE HYDROCHLORIDE], the Inhibition amounted to 4.36%.

For `Cl.O=C(c1ccc(OCCN2CCCCC2)cc1)c1c(-c2ccc(O)cc2)sc2cc(O)ccc12` [RALOXIFENE HYDROCHLORIDE], the Inhibition is recorded as -1.03%. With `CCN1CCC[C@H]1CNC(=O)c1c(O)c(Cl)cc(Cl)c1OC` [RACLOPRIDE], the Inhibition is on record as 10.63%. For the compound `Nc1nc(Cl)nc2c1ncn2[C@@H]1O[C@H](CO)[C@@H](O)[C@H]1O`, the Inhibition stood at 3.01%.

Values taken from ChEMBL document CHEMBL4513141, “CO-ADD screening of NIH (USA) - Clinical Collection” (2021).
